Results as given in the supplement of paper PMC6555819.

What was measured:
Experiment in all cases: PBM binding z-score (relative to random genomic background probes); higher = stronger binding; sequences stand for … in GC…GCGATTGACAGCGTAGAATGAAGG
[1] = system: PPARg:RXRa DBDmut IVT, anti-RXR (DBD mutation: RXRa K156A/R161A, NR concentration 270 nM, RXRa partner concentration 90 nM)
Method in brief: (§1)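 Binding buffer was PBS pH 7.4 with 2% milk, 0.02% Triton X-100, 1 mM DTT, 0.2 mg/mL BSA and 0.4 mg/ml salmon testes DNA. In it, ligand-free nuclear receptor dimers were incubated 1 h on custom Agilent 4×180K protein-binding microarrays carrying double-stranded probes. Antibodies against each partner (one per run) detected binding, and z-scores were calculated against random background probes after regression normalization of scanned fluorescence.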

[2] = system: PPARg:RXRa IVT, anti-PPARg (NR concentration 270 nM, RXRa partner concentration 90 nM)
Method in brief: as §1

[3] = system: PPARg DBDmut:RXRa IVT, anti-PPARg (DBD mutation: PPARg1 K132A/R137A, NR concentration 270 nM, RXRa partner concentration 90 nM)
Method in brief: as §1

[4] = system: PPARg DBDmut IVT, anti-PPARg (DBD mutation: PPARg1 K132A/R137A, NR concentration 270 nM)
Method in brief: as §1

[5] = system: PPARg homodimer (NR concentration 180 nM)
Method in brief: as §1

[6] = system: PXR:RXRa (NR concentration 270 nM, RXRa partner concentration 90 nM)
Method in brief: as §1

[7] = system: PXR homodimer (NR concentration 270 nM)
Method in brief: as §1

[8] = system: RARa:RXR (NR concentration 270 nM, RXRa partner concentration 90 nM)
Method in brief: as §1

[9] = system: RARa homodimer (NR concentration 270 nM)
Method in brief: as §1

[10] = system: RARb:RXRa (NR concentration 270 nM, RXRa partner concentration 90 nM)
Method in brief: as §1

TCTAGCAGGCCTGAGGGTCACTCAAGAGGTACGG
PBM binding z-score [1]: 0.475 | PBM binding z-score [2]: -0.212 | PBM binding z-score [3]: -2.08 | PBM binding z-score [4]: -1.13 | PBM binding z-score [5]: 0.706 | PBM binding z-score [6]: 1.92 | PBM binding z-score [7]: -0.465 | PBM binding z-score [8]: 2.85 | PBM binding z-score [9]: -0.571 | PBM binding z-score [10]: 2.12

GCTAGTTGGTCACTAAAAGGTCACACACCGGTCG
PBM binding z-score [1]: 1.75 | PBM binding z-score [2]: 3.25 | PBM binding z-score [3]: -0.266 | PBM binding z-score [4]: -0.384 | PBM binding z-score [5]: 4.15 | PBM binding z-score [6]: 5.01 | PBM binding z-score [7]: 1.59 | PBM binding z-score [8]: 5.91 | PBM binding z-score [9]: 1.48 | PBM binding z-score [10]: 4.49

CGAACGAGGGCATGAGTTGAAAGCAAATGCCGAT
PBM binding z-score [1]: 2.92 | PBM binding z-score [2]: 2.09 | PBM binding z-score [3]: -0.35 | PBM binding z-score [4]: -0.394 | PBM binding z-score [5]: 0.0525 | PBM binding z-score [6]: 0.538 | PBM binding z-score [7]: -0.57 | PBM binding z-score [8]: 0.846 | PBM binding z-score [9]: -0.757 | PBM binding z-score [10]: 1.96

GCGACTGTGGCAAAGCAGGTTACCATAAGGTTGG
PBM binding z-score [1]: 0.686 | PBM binding z-score [2]: 0.528 | PBM binding z-score [3]: -0.512 | PBM binding z-score [4]: -1.16 | PBM binding z-score [5]: -0.377 | PBM binding z-score [6]: -0.184 | PBM binding z-score [7]: -0.793 | PBM binding z-score [8]: -0.0448 | PBM binding z-score [9]: -0.9 | PBM binding z-score [10]: -0.0264

TAGCCTAGGTCATTGGGTCAGTATAGTACGCATC
PBM binding z-score [1]: 4.09 | PBM binding z-score [2]: 4.95 | PBM binding z-score [3]: 0.491 | PBM binding z-score [4]: 0.952 | PBM binding z-score [5]: 3.71 | PBM binding z-score [6]: 2.99 | PBM binding z-score [7]: 0.622 | PBM binding z-score [8]: 3.67 | PBM binding z-score [9]: 0.571 | PBM binding z-score [10]: 4.06

GCTGCTAGGTCAACTGATGATCAGCTAAAGCTCG
PBM binding z-score [1]: 4.79 | PBM binding z-score [2]: 4.29 | PBM binding z-score [3]: -0.231 | PBM binding z-score [4]: 0.333 | PBM binding z-score [5]: 1.28 | PBM binding z-score [6]: 1.34 | PBM binding z-score [7]: -0.82 | PBM binding z-score [8]: 2.48 | PBM binding z-score [9]: -0.292 | PBM binding z-score [10]: 4.25

CCTACTGGGCCATTCAGAGGTCCTTGATCATATG
PBM binding z-score [1]: 4.1 | PBM binding z-score [2]: 3.15 | PBM binding z-score [3]: -0.401 | PBM binding z-score [4]: 0.127 | PBM binding z-score [5]: -0.0171 | PBM binding z-score [6]: -0.621 | PBM binding z-score [7]: -0.408 | PBM binding z-score [8]: -0.409 | PBM binding z-score [9]: -0.479 | PBM binding z-score [10]: 0.0641

ATGGAAAGGTCGAGGTGAGTATAGAGAAAGGGAA
PBM binding z-score [1]: 0.536 | PBM binding z-score [2]: 2.48 | PBM binding z-score [3]: 1.74 | PBM binding z-score [4]: 0.527 | PBM binding z-score [5]: 1.67 | PBM binding z-score [6]: 2.55 | PBM binding z-score [7]: 1.05 | PBM binding z-score [8]: 3.1 | PBM binding z-score [9]: 1.32 | PBM binding z-score [10]: 4.07

ATCGAAAGGTCGTTAGGTGAGTATACAGAAAGGC
PBM binding z-score [1]: 0.388 | PBM binding z-score [2]: 2.1 | PBM binding z-score [3]: 1.14 | PBM binding z-score [4]: 1.04 | PBM binding z-score [5]: 1.51 | PBM binding z-score [6]: 2.9 | PBM binding z-score [7]: 0.99 | PBM binding z-score [8]: 3.2 | PBM binding z-score [9]: 0.848 | PBM binding z-score [10]: 3.53

TTACCAAGGTGAAAGGTCGTTGATGCACGCCTTG
PBM binding z-score [1]: 2.84 | PBM binding z-score [2]: 4.92 | PBM binding z-score [3]: 0.117 | PBM binding z-score [4]: -0.276 | PBM binding z-score [5]: 1.41 | PBM binding z-score [6]: 3.96 | PBM binding z-score [7]: 0.351 | PBM binding z-score [8]: 5.27 | PBM binding z-score [9]: 0.055 | PBM binding z-score [10]: 3.04

CCGACTGGGGCATAAGGTTACGATAAGCCAGCCC
PBM binding z-score [1]: 2.87 | PBM binding z-score [2]: 3.37 | PBM binding z-score [3]: -0.323 | PBM binding z-score [4]: -1.04 | PBM binding z-score [5]: 1.02 | PBM binding z-score [6]: 0.614 | PBM binding z-score [7]: -0.423 | PBM binding z-score [8]: 1.66 | PBM binding z-score [9]: -0.594 | PBM binding z-score [10]: 1.77

TATACAGGCTCAAAGGCCAGAGTACGAATGTCGA
PBM binding z-score [1]: -0.518 | PBM binding z-score [2]: 0.865 | PBM binding z-score [3]: 0.383 | PBM binding z-score [4]: 0.281 | PBM binding z-score [5]: -0.146 | PBM binding z-score [6]: -0.262 | PBM binding z-score [7]: -0.323 | PBM binding z-score [8]: -0.258 | PBM binding z-score [9]: 0.14 | PBM binding z-score [10]: 0.95

TTCCCAAGGTGAAAGGTCGTTGATGCACGCCTTG
PBM binding z-score [1]: 1.67 | PBM binding z-score [2]: 4.56 | PBM binding z-score [3]: 0.3 | PBM binding z-score [4]: -0.0355 | PBM binding z-score [5]: 1.79 | PBM binding z-score [6]: 4.12 | PBM binding z-score [7]: 0.342 | PBM binding z-score [8]: 5.56 | PBM binding z-score [9]: -0.11 | PBM binding z-score [10]: 3.13

AGAATGAGGTTATACGTAGATAAGGGAAGAAAGT
PBM binding z-score [1]: 2.89 | PBM binding z-score [2]: 2.2 | PBM binding z-score [3]: 1.07 | PBM binding z-score [4]: 1.1 | PBM binding z-score [5]: 0.963 | PBM binding z-score [6]: 1.17 | PBM binding z-score [7]: 0.795 | PBM binding z-score [8]: 1.65 | PBM binding z-score [9]: 0.439 | PBM binding z-score [10]: 1.37

CGTAGCAGGCCAATCTGGGTCACTCAAGGCTTGA
PBM binding z-score [1]: 4.39 | PBM binding z-score [2]: 5.41 | PBM binding z-score [3]: 0.0881 | PBM binding z-score [4]: -0.653 | PBM binding z-score [5]: 0.384 | PBM binding z-score [6]: 1.07 | PBM binding z-score [7]: -0.642 | PBM binding z-score [8]: 1.47 | PBM binding z-score [9]: -0.582 | PBM binding z-score [10]: 1.48

TTTCCAAGGTGAAGGTCGTTGATCCCTCTGTAGA
PBM binding z-score [1]: 1.63 | PBM binding z-score [2]: 3.3 | PBM binding z-score [3]: -0.24 | PBM binding z-score [4]: 0.793 | PBM binding z-score [5]: 1.03 | PBM binding z-score [6]: 1.68 | PBM binding z-score [7]: 0.247 | PBM binding z-score [8]: 2.21 | PBM binding z-score [9]: -0.347 | PBM binding z-score [10]: 2.29

CAAACTGGGTCACGAAAGGTCAAAGTCGAATGAC
PBM binding z-score [1]: 8.29 | PBM binding z-score [2]: 8.88 | PBM binding z-score [3]: 2.86 | PBM binding z-score [4]: 1.62 | PBM binding z-score [5]: 5.34 | PBM binding z-score [6]: 7.09 | PBM binding z-score [7]: 2.6 | PBM binding z-score [8]: 7.48 | PBM binding z-score [9]: 2.73 | PBM binding z-score [10]: 5.56

TCATATAGGTAAGGGTGAAAGTCGAACGATATGA
PBM binding z-score [1]: 2.65 | PBM binding z-score [2]: 2.84 | PBM binding z-score [3]: 1.53 | PBM binding z-score [4]: 1.28 | PBM binding z-score [5]: 1.03 | PBM binding z-score [6]: 0.664 | PBM binding z-score [7]: 0.181 | PBM binding z-score [8]: 1.14 | PBM binding z-score [9]: 0.462 | PBM binding z-score [10]: 1.13

TCCTATAGGTAAACAGGTGAAAGTCCGTAAGTTA
PBM binding z-score [1]: 3.29 | PBM binding z-score [2]: 3.06 | PBM binding z-score [3]: 0.2 | PBM binding z-score [4]: 0.663 | PBM binding z-score [5]: 0.672 | PBM binding z-score [6]: 0.638 | PBM binding z-score [7]: 0.0288 | PBM binding z-score [8]: 0.69 | PBM binding z-score [9]: 0.325 | PBM binding z-score [10]: 0.692

TCTTGTAGATCAAAGTTTAAGAAAGCCGAAGCCT
PBM binding z-score [1]: 2.31 | PBM binding z-score [2]: 1.66 | PBM binding z-score [3]: 0.921 | PBM binding z-score [4]: 0.574 | PBM binding z-score [5]: 0.293 | PBM binding z-score [6]: 0.685 | PBM binding z-score [7]: 0.403 | PBM binding z-score [8]: 0.864 | PBM binding z-score [9]: 0.333 | PBM binding z-score [10]: 0.69

CGTCAAAGTTCAACTAAAGTAACGTAAAGCACGC
PBM binding z-score [1]: 0.164 | PBM binding z-score [2]: 2 | PBM binding z-score [3]: 1.4 | PBM binding z-score [4]: 1.46 | PBM binding z-score [5]: 3.19 | PBM binding z-score [6]: 4.82 | PBM binding z-score [7]: 3.3 | PBM binding z-score [8]: 4.03 | PBM binding z-score [9]: 2.17 | PBM binding z-score [10]: 5.28

CAAACTAGGTCACGAAAGGTCCAAGTCGAATGAC
PBM binding z-score [1]: 8.4 | PBM binding z-score [2]: 9.01 | PBM binding z-score [3]: 1.98 | PBM binding z-score [4]: 0.788 | PBM binding z-score [5]: 2.59 | PBM binding z-score [6]: 3.32 | PBM binding z-score [7]: 0.339 | PBM binding z-score [8]: 3.32 | PBM binding z-score [9]: 1 | PBM binding z-score [10]: 4.51

TCTTGTAGATCAAAGATTAAGAAAGCCGAAGCCT
PBM binding z-score [1]: 1.71 | PBM binding z-score [2]: 0.407 | PBM binding z-score [3]: 0.363 | PBM binding z-score [4]: 0.404 | PBM binding z-score [5]: -0.224 | PBM binding z-score [6]: 0.137 | PBM binding z-score [7]: -0.525 | PBM binding z-score [8]: 0.257 | PBM binding z-score [9]: 0.694 | PBM binding z-score [10]: -0.16
